Most compounds without a hit are left out; they make up all but 7.5% or so of the library.
Rab9 promoter act = Rab9 promoter activation. Huh7 Rab9 promoter-luciferase reporter, luminescence, 24 h. Potency, µM (highest dose often 9.22 µM), actives largely listed as activators. 320,000 compounds, 2.8% hits; also: nearly all actives have a fitted effect of over 60% in size
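Luminescence read-out: Huh7 cells stably expressing Rab9-luciferase, treated 24 h with compound at 37 °C, then lysed with luciferase reagent for 10 min at ambient before reading.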
SMN2 splice enh = enhancers of SMN2 splice variant expression. AID 1458. 210,000 compounds, 2.8% hits. Potency, µM (highest dose often 46.1 µM), actives largely listed as activators. HEK293 SMN2-luciferase splicing reporter, luminescence, 30-36 h; also: nearly all actives have a fitted effect of over 55% in size
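qHTS luciferase splicing reporter: luminescence rises when SMN2 exon 7 is included in transfected HEK293 cells. Compound exposure lasted 30-36 h at 37C, with 4.5 mM final sodium butyrate as control, followed by a ONE-Glo read.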
NPC1 promoter act = NPC1 promoter activation; Huh7 NPC1 promoter luciferase reporter, 24 h; Potency, µM (top dose mostly 9.22 µM), most hits filed as activators; 320,000 compounds, 2.4% hits; also: nearly all actives have a fitted effect of over 60% in size
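Quantitative HTS used a cell-based reporter: Huh7 cells stably bearing the NPC1 promoter upstream of luciferase were treated with compounds for 24 h, and promoter activation was read as luminescence.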
FLuc counter = firefly luciferase modulation, counter-screen for miR-21 project; AID 588342; 360,000 compounds, 6.9% hits; purified FLuc, Km substrates, luminescence inhibition; Potency, µM (series often up to 57.5 µM), usual class: inhibitors; also: nearly all actives have a fitted effect of over 55% in size
Target sequence (P08659 whole entry, looked up): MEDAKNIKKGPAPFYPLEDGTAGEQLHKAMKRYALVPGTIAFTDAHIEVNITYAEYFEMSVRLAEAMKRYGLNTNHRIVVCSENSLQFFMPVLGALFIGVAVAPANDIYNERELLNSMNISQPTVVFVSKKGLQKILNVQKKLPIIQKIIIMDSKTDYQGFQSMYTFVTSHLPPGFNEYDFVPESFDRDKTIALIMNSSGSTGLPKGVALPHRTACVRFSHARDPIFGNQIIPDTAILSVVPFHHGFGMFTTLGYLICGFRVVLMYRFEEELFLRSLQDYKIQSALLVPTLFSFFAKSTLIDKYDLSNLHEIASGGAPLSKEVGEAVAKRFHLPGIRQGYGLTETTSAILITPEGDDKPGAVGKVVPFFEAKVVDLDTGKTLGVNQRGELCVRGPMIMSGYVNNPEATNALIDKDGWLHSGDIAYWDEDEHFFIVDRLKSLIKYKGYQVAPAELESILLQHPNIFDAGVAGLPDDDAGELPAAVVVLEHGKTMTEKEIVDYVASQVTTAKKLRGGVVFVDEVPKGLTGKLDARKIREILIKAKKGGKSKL
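Purified P. pyralis luciferase (10nM final) with 10uM D-luciferin and 10uM ATP (Km levels) in 50mM Tris acetate pH 7.5, 10mM Mg acetate, 0.01% Tween-20, 0.05% BSA; qHTS 6-point titration, ~60 µM downward; luminescence read.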
KinaseGlo FLuc = blocks Kinase-Glo luciferase, a counter-screen artifact | 200,000 compounds, 0.28% hits | Potency, µM (doses to about 38.3 µM), hits mostly inhibitors | AID 1379 | Kinase-Glo luciferase, ATP luminescence, 8 min | Q27757; also: nearly all actives have a fitted effect of over 60% in size
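Kinase-Glo luciferase light output from ATP and luciferin was measured with 10 uM ATP, within the enzyme's linear range. Buffer: 50 mM imidazole pH 7.2, 50 mM KCl, 7 mM MgCl2, 0.01% Tween 20, 0.05% BSA; luminescence read after 8 min at ambient temperature.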
ELG1 genotoxic = induces genotoxicity in HEK293T cells with luciferase-tagged ELG1. Potency, µM (titrated, usually from 46 µM), most hits filed as activators. HEK293T ELG1-luciferase reporter, luminescence, 16 h. AID 504466. 330,000 compounds, 1.3% hits; also: nearly all actives have a fitted effect of over 60% in size
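Genotoxicity was scored as increased ELG1-luciferase reporter signal, measured by ONE-Glo luminescence (30 min, room temperature). Compound or vehicle exposure of the HEK293T reporter cells lasted 16 hr at 37°C.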
Each line names hits and unclear results; the compound was inactive in the other large screens; ! = not confirmed by another sample. Calls follow the shape of the dose curve; as a rule, active = well fitted curve in the direction sought with a large enough effect; inconclusive = small, poorly fitted or top-dose-only effect, or another doubt; inactive = no such curve, though single readings can be large; an effect the other way counts as inactive or inconclusive.

Cc1nn(CC(=O)N2CCN(c3ccccc3)CC2)c(=O)c2cc3sccc3n12	none (no result: Rab9 promoter act, NPC1 promoter act, KinaseGlo FLuc, ELG1 genotoxic)
COc1ccc(N2CC(NC(=O)c3ccc(S(=O)(=O)N4CCOCC4)cc3)CC2=O)cc1OC (stereo unspecified)	none (no result: Rab9 promoter act, SMN2 splice enh, NPC1 promoter act, KinaseGlo FLuc, ELG1 genotoxic)
O=C(CSc1nc2ccccc2s1)c1cc2ccccc2o1	FLuc counter 17µM (no result: Rab9 promoter act, NPC1 promoter act, ELG1 genotoxic)
O=C(Nc1cccc(NC(=O)c2ccc(Br)o2)c1)c1ccccc1	SMN2 splice enh inconclusive, FLuc counter inconclusive (no result: KinaseGlo FLuc)
COc1cc(/C=C(/NC(=O)c2ccccc2Cl)C(=O)O)cc(OC)c1OC	none
Cc1cccc(C=Nc2ccc3c(c2)oc2ccccc23)c1O	Rab9 promoter act 4µM, SMN2 splice enh 10µM, FLuc counter inconclusive
Cc1cccc(C(=O)Nc2cc(S(=O)(=O)N3CCOCC3)ccc2N2CCCCC2)c1	none (no result: SMN2 splice enh, KinaseGlo FLuc)
C=CC[C@@H](CC(=O)OC(C)(C)C)C(=O)OC[C@@H]1CCCN1C(=O)[C@@H](CC=C)CC(=O)N(CCO)Cc1ccccc1	none (no result: Rab9 promoter act, SMN2 splice enh, NPC1 promoter act, FLuc counter, KinaseGlo FLuc)
CC(=O)Nc1ccc(-c2csc(NCc3ccccc3)n2)cc1	Rab9 promoter act inconclusive, FLuc counter 19µM, ELG1 genotoxic inconclusive
Cc1ccc(-c2nc3ccccc3n3nnnc23)cc1	SMN2 splice enh 13µM, ELG1 genotoxic inconclusive
O=C1C(c2ccc(F)cc2)N(CCc2ccccc2)C(=O)CN1C1CCCCCC1 (stereo unspecified)	none (no result: Rab9 promoter act, SMN2 splice enh, NPC1 promoter act, KinaseGlo FLuc, ELG1 genotoxic)
Cc1sc2ncn(CC(=O)Nc3cccc(C(F)(F)F)c3)c(=O)c2c1S(=O)(=O)N1CCN(C)CC1	none (no result: Rab9 promoter act, NPC1 promoter act, KinaseGlo FLuc, ELG1 genotoxic)
COc1ccc(OCCOc2ccc(C)nc2[N+](=O)[O-])cc1	Rab9 promoter act inconclusive, SMN2 splice enh inconclusive, NPC1 promoter act inconclusive, FLuc counter 24µM, ELG1 genotoxic inconclusive
Cc1cccc(/C(N)=N/OC(=O)c2ccc3c(c2)OCO3)c1	Rab9 promoter act 2.8µM, SMN2 splice enh 25µM, NPC1 promoter act 2.8µM, FLuc counter 0.19µM, KinaseGlo FLuc 10µM, ELG1 genotoxic 9.2µM
Cc1csc2nc(-c3cccc(NC(=O)c4ccccc4F)c3)cn12	FLuc counter 6.75µM (no result: Rab9 promoter act, SMN2 splice enh, NPC1 promoter act, KinaseGlo FLuc, ELG1 genotoxic)
CCN(CC(=O)NCCCN1CCOCC1)S(=O)(=O)c1ccc(Cl)cc1	none (no result: SMN2 splice enh, KinaseGlo FLuc)
COC(=O)c1sccc1NC(=O)Nc1cccc(OC)c1	FLuc counter 8.5µM (no result: SMN2 splice enh, KinaseGlo FLuc)
CCCCC(=O)Nc1sc2c(c1C(N)=O)CCC2	Rab9 promoter act inconclusive, SMN2 splice enh inconclusive, FLuc counter 21µM, ELG1 genotoxic inconclusive
O=C(Nc1ccnn1C1CCN(Cc2cccc(OCCO)c2)CC1)C1CC1	none (no result: SMN2 splice enh, KinaseGlo FLuc)
CCCCN1CCc2c([nH]c3ccccc23)C1=O	Rab9 promoter act 2.51µM, SMN2 splice enh inconclusive, NPC1 promoter act inconclusive, ELG1 genotoxic inconclusive
CCS(=O)(=O)N1CCc2cc(C(=O)NCc3ccccc3OC)ccc21	none (no result: Rab9 promoter act, SMN2 splice enh, NPC1 promoter act, KinaseGlo FLuc, ELG1 genotoxic)
Cc1ccc(NS(=O)(=O)c2ccc(C(=O)NCc3cccnc3)cc2)cc1	FLuc counter 21µM, ELG1 genotoxic inconclusive (no result: SMN2 splice enh, KinaseGlo FLuc)
CCc1nnc(NC(=O)CSc2nc3c([nH]c4ccccc43)c(=O)n2-c2ccc(Cl)cc2)s1	none (no result: Rab9 promoter act, SMN2 splice enh, NPC1 promoter act, KinaseGlo FLuc, ELG1 genotoxic)
Cc1oc(-c2ccccc2)nc1C(=O)O	none (no result: SMN2 splice enh)
O=C(/C=C/Nc1cccc(C(F)(F)F)c1)c1ccc(Oc2ncccn2)cc1	Rab9 promoter act inconclusive, NPC1 promoter act inconclusive, FLuc counter 12µM
CN(C)S(=O)(=O)c1cccc(-c2cn3ccccc3n2)c1	none
COC(=O)c1sccc1NC(=O)Nc1cc(C)cc(C)c1	FLuc counter 7.6µM, ELG1 genotoxic inconclusive (no result: SMN2 splice enh, KinaseGlo FLuc)
COc1cc2c(cc1OC)C(/C=C/c1ccc(OC)c(OC)c1OC)=NCC2	none (no result: Rab9 promoter act, NPC1 promoter act, FLuc counter, ELG1 genotoxic)
COc1cccc(NC(=O)Nc2ccc3nsnc3c2)c1	Rab9 promoter act 2.8µM, SMN2 splice enh 13µM, NPC1 promoter act inconclusive, FLuc counter 7.6µM
O=C(CSc1nnc(NC(=O)c2ccc(F)cc2F)s1)NC1CC1	Rab9 promoter act inconclusive, NPC1 promoter act inconclusive, FLuc counter 7.6µM, ELG1 genotoxic inconclusive (no result: SMN2 splice enh, KinaseGlo FLuc)
O=C(NCc1ccccc1)C(c1ccco1)N(C(=O)c1ccccn1)c1ccccc1 (stereo unspecified)	none (no result: SMN2 splice enh, KinaseGlo FLuc)
Cc1ccc(C)c(NC(=O)COC(=O)CNC(=O)C2CCCCC2)c1	none (no result: SMN2 splice enh, FLuc counter, KinaseGlo FLuc)
CCCCOc1ccc(/C=N/NC(=O)c2nnn(-c3nonc3N)c2C)cc1	none (no result: SMN2 splice enh, KinaseGlo FLuc)
O=C(Nc1ccccc1F)Nc1ccc([N+](=O)[O-])cc1Cl	Rab9 promoter act 4µM, NPC1 promoter act inconclusive, FLuc counter inconclusive (no result: SMN2 splice enh, KinaseGlo FLuc)
O=C(Nc1cccnc1)c1cc(-c2cc(Cl)ccc2O)n[nH]1	Rab9 promoter act inconclusive, NPC1 promoter act 2.82µM, FLuc counter 2.39µM (no result: SMN2 splice enh, KinaseGlo FLuc)
Clc1ccc(CSc2ccc(-c3ccccn3)nn2)cc1	Rab9 promoter act inconclusive, NPC1 promoter act inconclusive, FLuc counter inconclusive, ELG1 genotoxic 23µM
